This is an account of results in PubChem BioAssay (NCATS).

SMILES strings stand for the structures. A number with no mark means an inactive call. Results filed as inconclusive are left out. Calls of active or inactive are those of the source. Unless noted, calls follow the shape of the dose curve; as a rule, active = well fitted curve in the direction sought with a large enough effect; inconclusive = small, poorly fitted or top-dose-only effect, or another doubt; inactive = no such curve, though single readings can be large; an effect the other way counts as inactive or inconclusive.

Assay [1] addresses Cytochrome P450 3A4 (Homo sapiens) (UniProt P08684). In words: qHTS Assay for Activators of Cytochrome P450 3A4 (AID 885). Also: nearly all actives have a fitted effect of over 65% in size. A digest of the protocol:
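Quantitative HTS format: compounds preincubated with 20nM human CYP3A4 and Luciferin-PPXE substrate at KM, reaction started by NADPH regeneration, stopped after 60 min, luciferase luminescence read 20 min later.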

Assay [2] in a line: qHTS Assay for Identification of Small Molecule Antagonists for NFkB Signaling Pathway (AID 895; active = well fitted inhibition curve with a large enough effect in the signal ratio, with a control signal flat, not every such curve was filed as active; the % refers to the signal ratio; also: % is scaled to controls: 0 for no effect and ±100 for the full control effect). The method, boiled down: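 ME-180 NFkB-bla cells (beta-lactamase under NFkB response element), plated overnight, treated with compound then 10 pM TNF alpha (about EC50) for 5 hrs at 37 C. LiveBLAzer FRET read at 460/530 nm emission, 405 nm excitation.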
Assay [3] can be described thus: qHTS Assay for Identification of Small Molecule Agonists for Hypoxia Response Element Signaling Pathway (AID 914; active = well fitted activation curve with a large enough effect in the signal ratio, with a control signal flat, not every such curve was filed as active; the % refers to the signal ratio; also: % of control where 0% means no effect). Conditions: ME-180 (cervical carcinoma) HRE-bla reporter, beta-lactamase ratio, CoCl2, 17 h; activation: stronger effect = higher value. The method, boiled down:
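Cells were plated overnight, pin-dosed with compound in a titration series, co-stimulated with EC50 CoCl2 and incubated 17 hours at 37 degrees Celsius. CCF4 substrate was then loaded, and AC50 values came from the 460nm/530nm ratio.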

Assay [4] in a line: qHTS Assay for Identification of Small Molecule Agonists for Thrombopoietin (TPO) Signaling Pathway (AID 917). Also: % is scaled to controls: 0 for no effect and ±100 for the full control effect. The method, boiled down: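 Murine Ba/F3 cells expressing human TPO receptor and GPIIb-promoter luciferase, IL-3-starved overnight, given compound plus TPO at 26 pM (EC50). After 24 h at 37 C, 5% CO2, luminescence read.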
Assay [5] concerns the target Cytochrome P450 3A4 (Homo sapiens) (UniProt P08684). In words: qHTS Assay for Inhibitors and Substrates of Cytochrome P450 3A4 (AID 884). Also: % is scaled to controls: 0 for no effect and ±100 for the full control effect; nearly all actives have a fitted effect of over 50% in size. A digest of the protocol:
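20 nM human CYP3A4 with 25 uM Luciferin-PPXE (at KM) in 200 mM KPO4, preincubated 10 min with compound; NADPH regeneration started a 60 min RT reaction. Luciferin detected by luminescence, normalized to 57 uM ketoconazole as full inhibition.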

Assay [6] in a line: Confirmation and Secondary Assay for Modulators of Hemoglobin Beta Chain Splicing at IVS2 654 locus (AID 910).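 Also: HeLa cells stably carrying EGFP split by mutant beta-globin IVS2-654 intron; % of control where 0% means no effect.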 The method, boiled down: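 HeLa cells stably expressing EGFP interrupted by β-globin IVS2-654 intron, seeded overnight in Opti-MEM/2% FCS, then treated 2 days at 37 °C. Restored splicing read as total peak GFP intensity per well by laser scanning cytometry (488 nm excitation, 500–520 nm emission); 500 nM antisense PNA as control.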

Assay [7] is described as follows: Confirmation and Secondary Assay for Modulators of Hemoglobin Beta Chain Splicing at IVS2 705 locus (AID 930).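 Also: HeLa cells stably expressing the EGFP-705 splicing reporter; GFP fluorescence per well restored by corrected splicing of the IVS2-705 intron in EGFP; % of control where 0% means no effect.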 A digest of the protocol:
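Splice-correction reporter: EGFP cDNA split by beta-globin intron 2 bearing the 705 mutation, stably in HeLa. Compound incubation 2 days, 37C; fluorescent objects 5-250 µm summed per well.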

Assay [8] has as its target Cytochrome P450 2D6 (Homo sapiens) (UniProt P10635). In words: qHTS Assay for Inhibitors and Substrates of Cytochrome P450 2D6 (AID 891). Also: nearly all actives have a fitted effect of over 60% in size. Also: potency is read from the fitted curve at half-maximal effect. The method, boiled down: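 Human CYP2D6 (5 nM) with 30 uM Luciferin-ME EGE (at Km) in 100 mM KPO4, compound preincubated 10 min, then NADPH regeneration system for 60 min at room temperature. Luciferin read by luminescence; normalized to 1.43 uM quinidine.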
A general note: qHTS replaces the single test concentration by a dilution series.

Assay [9] can be described thus: S16 Schwann cell PMP22 intronic element firefly luciferase assay (AID 624032).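 Also: plate controls were DMSO for no effect and PTC124 positive control mean for full effect; nearly all actives have a fitted effect of over 30% in size.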 The method, boiled down:
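Rat S16 Schwann cells stably carrying firefly luciferase driven by a PMP22 intronic element, in 10% FBS, treated 24 h at 37 C. ONE-Glo luminescence normalized to PTC124 control and DMSO (0%); curves classed by r2, magnitude and activity.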

The nature of assay [10]: Inducers of the Endoplasmic Reticulum Stress Response (ERSR) in human glioma: Validation (AID 504836). Also: 0% is about no effect. The method, boiled down:
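Stably transfected U87-MG glioma cells carrying a GRP78-based luciferase sensor; 16 h compound incubation. Luminescence end-point read 10 min after Bright-Glo addition at room temperature.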

For assay [11], the target named is Tyrosyl-DNA phosphodiesterase 1 (Homo sapiens) (UniProt Q9NUW8). Description: Confirmation Assay for Inhibitors of Tyrosyl-DNA Phosphodiesterase (TDP1) (AID 489007). Also: potency is read from the fitted curve at half-maximal effect; nearly all actives have a fitted effect of over 40% in size. As to conditions: recombinant human TDP1 enzymatic activity, dose-response. The method, boiled down: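 Recombinant human Tdp1 (1 nM final), expressed in E. coli, preincubated 15 min with compound. Then 15 nM 5'-biotin/3'-phosphotyrosine-FITC DNA substrate added for 5 min at room temperature. AlphaScreen beads (10 ug/ml) added for 10 min; cleavage gives signal loss.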

Assay [12] deals with ATP-dependent 6-phosphofructokinase (Trypanosoma brucei brucei) (UniProt O15648). Description: qHTS Assay to Find Inhibitors of T. brucei phosphofructokinase: hit validation (AID 492961). Also: % is scaled to controls: 0 for no effect and ±100 for the full control effect. The method, boiled down:
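Luminescence from ADP-Glo reports ADP generated as T. brucei PFK (1.25 nM) phosphorylates 0.5 mM fructose-6-phosphate using 0.1 mM ATP. Reactions ran 45 min at room temperature, pH 8.0.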

For the next assay, the system named is 7G8. In words: qHTS profiling for inhibitors of Plasmodium falciparum proliferation (AID 504749).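 Also: 0% = DMSO vehicle and full inhibition = artemisinin control; nearly all actives have a fitted effect of over 60% in size.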 As to conditions: P. falciparum in erythrocytes, SYBR Green DNA, 72 h; series mostly up to 28.7 µM. The method, boiled down: (§1)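 P. falciparum-infected erythrocytes (0.3% parasitemia, 2.5% hematocrit) incubated with compound 72 h at 37 C, 5% CO2. Parasite DNA detected by SYBR Green after lysis, overnight at room temperature; normalised to 0.29 uM artemisinin and DMSO.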

The next assay deals with CP266. Described as above. Conditions: P. falciparum in erythrocytes, SYBR Green DNA, 72 h; series mostly up to 28.7 µM. A digest of the protocol:
as §1

For a further assay, the system named is DIV17. Described as above. As to conditions: P. falciparum in erythrocytes, SYBR Green DNA, 72 h; series mostly up to 28.7 µM. The method, boiled down:
as §1

A further assay deals with PC26. Described as above. As to conditions: P. falciparum in erythrocytes, SYBR Green DNA, 72 h; series mostly up to 28.7 µM. The method, boiled down: as §1
For a further assay, the system named is TAB109. The description is as above. As to conditions: P. falciparum in erythrocytes, SYBR Green DNA, 72 h; series mostly up to 28.7 µM. A digest of the protocol: as §1
Another assay has as its system W2. The description is as above. As to conditions: P. falciparum in erythrocytes, SYBR Green DNA, 72 h; series mostly up to 28.7 µM. A digest of the protocol:
as §1

Sequence of ATP-dependent 6-phosphofructokinase (Trypanosoma brucei brucei) (O15648 whole entry, looked up): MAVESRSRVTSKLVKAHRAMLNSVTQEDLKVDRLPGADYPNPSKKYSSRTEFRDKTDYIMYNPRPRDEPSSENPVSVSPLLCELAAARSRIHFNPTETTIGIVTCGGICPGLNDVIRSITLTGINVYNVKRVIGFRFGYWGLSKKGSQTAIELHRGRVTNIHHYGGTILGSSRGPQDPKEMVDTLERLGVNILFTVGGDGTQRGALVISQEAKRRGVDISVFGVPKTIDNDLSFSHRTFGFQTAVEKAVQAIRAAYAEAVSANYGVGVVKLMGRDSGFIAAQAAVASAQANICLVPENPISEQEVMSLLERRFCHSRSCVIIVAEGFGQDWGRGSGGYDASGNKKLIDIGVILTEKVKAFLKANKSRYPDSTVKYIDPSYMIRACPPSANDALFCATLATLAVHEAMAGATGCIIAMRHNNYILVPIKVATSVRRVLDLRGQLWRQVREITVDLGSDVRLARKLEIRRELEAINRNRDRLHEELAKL
Sequence of Tyrosyl-DNA phosphodiesterase 1 (Homo sapiens) (Q9NUW8 whole entry, looked up): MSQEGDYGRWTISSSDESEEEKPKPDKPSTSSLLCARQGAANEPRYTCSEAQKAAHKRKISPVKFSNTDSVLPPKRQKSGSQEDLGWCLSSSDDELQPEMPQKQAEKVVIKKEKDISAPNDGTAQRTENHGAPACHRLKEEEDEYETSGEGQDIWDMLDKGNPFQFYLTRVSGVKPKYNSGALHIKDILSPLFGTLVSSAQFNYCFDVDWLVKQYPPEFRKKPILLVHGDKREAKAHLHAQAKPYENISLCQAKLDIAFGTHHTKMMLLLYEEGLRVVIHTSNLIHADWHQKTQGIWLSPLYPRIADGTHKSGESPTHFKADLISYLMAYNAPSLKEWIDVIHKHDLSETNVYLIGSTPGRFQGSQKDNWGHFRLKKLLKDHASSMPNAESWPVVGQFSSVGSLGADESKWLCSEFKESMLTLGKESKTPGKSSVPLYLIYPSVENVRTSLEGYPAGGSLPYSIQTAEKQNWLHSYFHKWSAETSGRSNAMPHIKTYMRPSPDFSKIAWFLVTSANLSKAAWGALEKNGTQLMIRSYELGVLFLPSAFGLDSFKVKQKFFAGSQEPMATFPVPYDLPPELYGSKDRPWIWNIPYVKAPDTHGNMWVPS
Sequence of Cytochrome P450 2D6 (Homo sapiens) (P10635 whole entry, looked up): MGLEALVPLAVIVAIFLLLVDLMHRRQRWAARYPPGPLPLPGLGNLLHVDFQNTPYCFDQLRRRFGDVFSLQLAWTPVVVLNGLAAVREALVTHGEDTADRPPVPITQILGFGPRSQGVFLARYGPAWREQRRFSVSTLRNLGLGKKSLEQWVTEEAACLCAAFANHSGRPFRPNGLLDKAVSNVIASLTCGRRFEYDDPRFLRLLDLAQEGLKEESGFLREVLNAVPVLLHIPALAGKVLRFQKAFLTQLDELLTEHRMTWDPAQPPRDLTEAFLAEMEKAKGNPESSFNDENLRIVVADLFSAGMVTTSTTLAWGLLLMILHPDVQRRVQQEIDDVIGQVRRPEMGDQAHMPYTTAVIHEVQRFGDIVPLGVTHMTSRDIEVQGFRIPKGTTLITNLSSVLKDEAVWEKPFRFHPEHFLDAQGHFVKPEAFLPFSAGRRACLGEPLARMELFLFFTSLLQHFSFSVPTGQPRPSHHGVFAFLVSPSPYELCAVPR
Sequence of Cytochrome P450 3A4 (Homo sapiens) (P08684 whole entry, looked up): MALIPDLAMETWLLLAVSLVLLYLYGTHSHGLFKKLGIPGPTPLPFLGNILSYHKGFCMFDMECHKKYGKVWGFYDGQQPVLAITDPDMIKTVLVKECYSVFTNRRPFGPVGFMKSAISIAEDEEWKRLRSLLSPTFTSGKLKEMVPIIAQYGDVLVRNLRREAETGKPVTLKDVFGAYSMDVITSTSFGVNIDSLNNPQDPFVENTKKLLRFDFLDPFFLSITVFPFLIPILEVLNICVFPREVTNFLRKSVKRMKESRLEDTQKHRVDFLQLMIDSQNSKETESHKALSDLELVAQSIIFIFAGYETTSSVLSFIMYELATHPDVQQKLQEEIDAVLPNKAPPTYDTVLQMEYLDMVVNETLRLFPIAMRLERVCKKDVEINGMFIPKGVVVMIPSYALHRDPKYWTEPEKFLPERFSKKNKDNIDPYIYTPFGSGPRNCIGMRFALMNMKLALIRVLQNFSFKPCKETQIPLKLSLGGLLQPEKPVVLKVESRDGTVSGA

In the case of `C[C@H]1CCCC=CC2C[C@H](O)C[C@@H]2[C@H](O)/C=C\C(=O)O1` (stereo partly drawn), the Potency entry in assay [1] was “inactive”. `NC(=O)c1ccc(OC[C@H](O)CN2CC=C(c3ccc(F)cc3)CC2)cc1`: in [2], the Potency result is “inactive”. Besides, the activation in assay [3] was -0.382%. As for `COc1ccc(OC)c([C@@H](O)[C@H](C)NC(C)(C)C)c1`, the activation in assay [3] is 0.127%. As to `C[C@@H]1O[C@@H](O[C@H]2C[C@@H](O)[C@]3(CO)[C@@H]4[C@@H](O)C[C@]5(C)[C@H]([C@@H]6COC(=O)C6)CC[C@@]5(O)[C@H]4CC[C@@]3(O)C2)[C@H](O)[C@H](O)[C@@H]1O`, in [4], the call was inactive. Turning to `COc1ccc2c(c1O)-c1c(OC)c(OC)cc3c1[C@@H](C2)N(C)CC3`, the Potency result in assay [5] and in [6] was “inactive” in each case. Moreover, the compound was called inactive in [7]. In the case of `CN[C@H]1[C@H]2[C@H]3CCN2C[C@@H]1O3`, in assay [8], the Potency entry is “inactive”. The same measure, in the same setting: next, `CN1CCc2cc3c(cc2[C@@H]1[C@H]1OC(=O)c2c1ccc1c2OCO1)OCO3`: 15.8 µM (active).

`O=c1[nH]c(=O)n([C@H]2C[C@H](O)[C@@H](CO)O2)cc1/C=C/Br`: in assay [9], the Potency result was “inactive”. With `[N-]=[N+]=Nc1ccc(C(=O)CSC[C@H](NC(=O)CC[C@H](N)C(=O)O)C(=O)NCC(=O)O)cc1`, in assay [10], the outcome was inactive. On the same count and under the same terms, next, `C1CCC(N=C(NC23CC4CC(CC(C4)C2)C3)N2CCOCC2)CC1`: “inactive”. Still for that read-out and setting: as for `COc1ccccc1CNCCCCCCNCCCCCCCCNCCCCCCNCc1ccccc1OC`, the entry is “inactive”. Same read-out and setting: as for `Nc1ncnc2c1c(-c1ccc(Oc3ccccc3)cc1)cn2C1CCCC1`, the entry is “inactive”; as for `O=C1C(SCCO)=C(SCCO)C(=O)c2ccccc21`, “inactive”. Turning to `CCCCOC(=O)NS(=O)(=O)c1sc(CC(C)C)cc1-c1ccc(Cn2c(CC)nc3c(C)cc(C)nc32)cc1`, the result in assay [10] was inactive. Still for that read-out and setting: next, `CC1(C)C(=O)N(CCN2CCC(C(=O)c3ccc(F)cc3)CC2)c2ccccc21`: “inactive”. With `CCOc1ccc2nc(N=Nc3c(O)[nH]c(=O)[nH]c3=O)sc2c1`, in [11], the Potency was 100 µM (active). Same read-out and setting: as for `CCOC(=O)C1CCN(/C=C2/C(=O)NC(=O)N(Cc3ccco3)C2=O)CC1`, the figure is 44.7 µM (active). For the compound `CCC(C)C1NC(=O)C(Cc2ccc(O)cc2)NC(=O)C(N)CSSCC(C(=O)N2CCCC2C(=O)NC(CC(C)C)C(=O)NCC(N)=O)NC(=O)C(CC(N)=O)NC(=O)C(CCC(N)=O)NC1=O` (stereo not drawn), the result in assay [12] was inactive. `CN(C)c1ccc(/C=C2/C(=O)NC(=O)N(Cc3ccco3)C2=O)cc1`: the Potency in assay [11] was 100 µM (active).

Consider `CC(=O)Nc1ccc(N=Cc2c(O)n(Cc3ccco3)c(=O)[nH]c2=O)cc1`, for which the Potency in [11] was 22.4 µM (active).

As to `CCNC(=O)[C@@H]1CCCN1C(=O)[C@H](CCCN=C(N)N)NC(=O)[C@H](CC(C)C)NC(=O)[C@@H](Cc1c[nH]c2ccccc12)NC(=O)[C@H](Cc1ccc(O)cc1)NC(=O)[C@H](CO)NC(=O)[C@H](Cc1c[nH]c2ccccc12)NC(=O)[C@H](Cc1cnc[nH]1)NC(=O)[C@@H]1CCC(=O)N1`, the compound was classed as inactive in assay [12].

In the case of `Oc1cc(O)c2c(c1)OC(c1cc(O)c(O)c(O)c1)C(O)C2` (stereo not drawn), the Potency in assay [11] is 5.01 µM (active). On the same count and under the same terms, as for `O=c1c2ccccc2nc(/C=C/c2cccnc2)n1Cc1ccccc1`, the figure is 14.1 µM (active); as for `CCOC(=O)CCCc1cc[c]([Sb](=[O])([OH])[OH])cc1`, 0.794 µM (active); as for `O=C1NC(=O)N(c2ccc3c(c2)OCO3)C(=O)/C1=C\c1ccc(-c2ccccc2C(=O)O)o1`, 3.16 µM (active). With `Nc1nc(/C(=C/CC(=O)O)C(=O)NC2C(=O)N3C(C(=O)O)=CCSC23)cs1` (stereo not drawn), the Potency in assay [11] was 12.6 µM (active). On the same count and under the same terms, as for `CCc1nnc(NC(=O)CSc2ccc(-c3ccco3)nn2)s1`, the figure is 15.8 µM (active); as for `O=C1NC(=S)NC(=O)C1=Cc1ccc2c(c1)CCN2CCCCl`, 2.51 µM (active). On the same count and under the same terms, next, `CC(C)(O/N=C(\C(=O)N[C@@H]1C(=O)N2C(C(=O)[O-])=C(C[n+]3ccccc3)CS[C@@H]12)c1csc(N)n1)C(=O)O`: 15.8 µM (active); `[O]=[Sb]([OH])([OH])[c]1ccccc1`: 6.31 µM (active); `C[C@H](CCC(=O)O)[C@H]1CC[C@@H]2[C@H]3CC[C@H]4C[C@H](O)CC[C@]4(C)[C@@H]3CC[C@@]21C`: 100 µM (active). Take `OC[C@@H](O)[C@H]1O[C@@H]2OC(C(Cl)(Cl)Cl)O[C@H]2[C@H]1O` (stereo partly drawn): the compound was classed as inactive in assay [12]. Further, the Potency entry (in [9]; in the assay on 7G8; in the assay on CP266; with DIV17; in the assay with PC26; with TAB109) was “inactive” throughout. Besides, in the assay on W2, the Potency result was “inactive”. Turning to `C[C@@H](N)[C@@H](O)c1ccc(O)c(O)c1`, the Potency result in the assay on 7G8, in the assay on CP266, in the assay with DIV17, in the assay on PC26, in the assay with TAB109 and in the assay with W2 was “inactive” in each case.
